The subject of the first assay is Plasmodium falciparum. Briefly: GSK_TCMDC: Inhibition of Plasmodium falciparum 3D7 in whole red blood cells, using parasite LDH activity as an index of growth. Test compounds present at 2uM. The format is functional.
For `N=C(N)NC(=O)Nc1cc(Cl)c(Br)c(Cl)c1`, the Inhibition – broadly, how much of the control response was suppressed – is reported as 100%.

Regarding `CC(C)(C)c1cc([N+](=O)[O-])cc(C(=O)Nc2ccccc2C(F)(F)F)c1O`, the Inhibition was found to be 96%.

In turn, `COc1ccc2nccc([C@@H](O)CN3CCC(NC(=O)/C=C/c4cc([N+](=O)[O-])ccc4OC)CC3)c2c1` yielded an Inhibition of 99%.

Molecule `Cc1cc(=NN=CC=Cc2ccccc2)c2ccc(F)cc2[nH]1` gave an Inhibition of 100%.

In turn, `CCCCCC(C)N/C(=N/c1ccccc1Br)Nc1ccc(C#N)cc1O` (stereo unspecified) registered an Inhibition of 98%.

In turn, `Cc1cnc(C(=O)Nc2cccc(-c3ccc(-c4nc5cc(C(F)(F)F)ccc5[nH]4)s3)c2)cn1` yielded an Inhibition of 86%.

The molecule `Cl.O=S(=O)(Nc1cc2c(cc1O)CCNCC2)c1ccc(-c2ccc(Cl)cc2)cc1` displayed an Inhibition of 99%.

`Nc1ccc2nc(C=Cc3ccccc3)[nH]c2c1` showed an Inhibition of 92%.

The molecule `COc1ccc(Nc2nc(N)c3cc(OC)c(OC)cc3n2)cc1OC.Cl` yielded an Inhibition of 99%.

`CCCC(=O)Nc1ccc(OCCCN(Cc2cccc(C(F)(F)F)c2)c2ccc(C#N)c(C(F)(F)F)c2)cc1` showed an Inhibition of 90%.

Turning to `Clc1ccc2c(NN=Cc3ccccc3)ccnc2c1`, the Inhibition was determined as 100%.

Turning to `COc1ccc(CN2CCC(CNC(C)c3cccc4ccccc34)CC2)cc1.O=C(O)C(F)(F)F` (stereo unspecified), the Inhibition is 100%.

Take `O=C(O)C(F)(F)F.c1ccc(C(c2ccccc2)N2CCC(NCc3ccc(OCCCN4CCCCC4)cc3)CC2)cc1`: the Inhibition amounted to 100%.

Molecule `CC(C)N1CCC(N(Cc2ccc(-c3ccc(C(F)(F)F)cc3)cc2)C(=O)Cn2c(CCc3cccc(F)c3F)nc(=O)c3cccnc32)CC1.O=C(O)C(O)C(O)C(=O)O` came in with an Inhibition of 100%.

`Cc1cc(N[C@@H](Cc2ccccc2)C(=O)NC2CCCC2)nc(NCc2ccccc2C)n1.O=C(O)C(F)(F)F` showed an Inhibition of 91%.

In the case of `Cc1cc(NC(=O)c2ccc(-c3ccccc3)cc2)no1`, the Inhibition is 83%.

In the case of `COc1ccc(NC(=O)Nc2cc(C)nc3ccccc23)cc1Cl`, the Inhibition was determined as 100%.

With `O=[N+]([O-])c1ccc(Nc2nc(N/N=C/c3ccc(-c4ccc([N+](=O)[O-])cc4)o3)nc(Nc3ccccc3)n2)cc1`, the Inhibition was 100%.

Molecule `CN(C)c1ccc(CN2CCCCC(NC(=O)c3cc(-c4ccccc4Cl)cs3)C2)cc1.O=C(O)C(F)(F)F` (stereo unspecified) displayed an Inhibition of 91%.

Molecule `COc1ccc(NC(=O)[C@H](Cc2ccccc2)Nc2cc(C)nc(NCCc3ccc(F)cc3)n2)cc1.O=C(O)C(F)(F)F` displayed an Inhibition of 100%.

For `NS(=O)(=O)c1cccc(-c2ccc3ncc(N4CCOCC4)nc3c2)c1`, the Inhibition amounted to 96%.

In turn, `Cc1cccc2nc(-c3ccc(-c4ccc(CN5CCN(CCO)CC5)cc4)s3)[nH]c12.O=C(O)C(F)(F)F` gave an Inhibition of 92%.

The molecule `Cl.Ic1cc(Nc2ncnc3ccsc23)ccc1OCc1ccccc1` returned an Inhibition of 100%.

`CC(C)(CNCc1ccc(F)c(F)c1)c1nc(-c2ccc(Cl)c(O)c2)c(-c2ccncc2)[nH]1.Cl` returned an Inhibition of 100%.

In turn, `CCCCCCCCc1nc(C)c(Br)c(O)c1Br` displayed an Inhibition of 96%.

`O=c1cc(NCCCNCc2ccc3c(c2)OC(F)(F)O3)[nH]c2ccccc12` came in with an Inhibition of 100%.

The test system of another assay is Plasmodium falciparum. Briefly: GSK_TCMDC: Inhibition of Plasmodium falciparum Dd2 in whole red blood cells, using parasite LDH activity as an index of growth. Test compounds present at 2uM. The format is functional.
`O=C(c1ccco1)c1cn(CCOc2ccccc2)c2ccccc12` showed an Inhibition of 10%.

`COc1cc(/C=C/C(=O)NC2CCC(N3CCC(c4ccccc4C)CC3)CC2)cc(OC)c1` (stereo unspecified) registered an Inhibition of 11%.

`COc1ccc2nc(C)cc(N/N=C/c3cccc([N+](=O)[O-])c3)c2c1`: the Inhibition worked out at 97%.

Molecule `CCOCCCn1c(=N)c(C(=O)NC(C)c2ccccc2)cc2c(=O)n3cccc(C)c3nc21` (stereo unspecified) showed an Inhibition of 31%.

As for `CCC(Cc1ccccc1)c1cc(O)c(Cc2ccc(-c3ccccc3)cc2)c(=O)o1` (stereo unspecified), the Inhibition turned out to be 0%.

Molecule `COc1ccc(NC(=O)[C@H](CC(C)C)Nc2cc(C)nc(NCc3cccc(C)c3)n2)cc1.O=C(O)C(F)(F)F` came in with an Inhibition of 90%.

For `N=C(N)NC(=O)Nc1ccc(Cl)c(Cl)c1`, the Inhibition is reported as 13%.

`N=C(N)Nc1ccc(C(=O)O)c(O)c1` showed an Inhibition of 1%.

Molecule `O=C(O)C(F)(F)F.O=C1OC(c2ccccc2)(c2ccccn2)CN1C1CCN(Cc2cccn2-c2ccc(Cl)cc2)CC1` (stereo unspecified) returned an Inhibition of 98%.

`COc1ccc(-c2csc3ncnc(Cl)c23)cc1OC` had an Inhibition of 84%.

`O=C(Nc1cccc(CN2CCN(C(=O)c3cccc(Cl)c3)CC2)c1)c1ccco1.O=C(O)C(F)(F)F` displayed an Inhibition of 94%.

Molecule `COc1cc(CN2CCC(C(=O)Nc3ccc(-c4cccc(C)c4)cc3)CC2)ccc1O` displayed an Inhibition of 85%.

`CC(=O)N1N=C(c2ccc(Cl)cc2)Sc2c1nc(-c1ccccc1)n2C(C)=O` yielded an Inhibition of 81%.

Turning to `C[C@H](NC(=O)[C@H](CCCCNC(=O)OC(C)(C)C)NC(=O)OC(C)(C)c1ccc(-c2ccccc2)cc1)C(=O)OCc1ccccc1`, the Inhibition stood at 1%.

Molecule `N=C(N)NC(=O)Nc1cc(Cl)c(Br)c(Cl)c1` showed an Inhibition of 100%.

On to `CC(C)(C)c1cc([N+](=O)[O-])cc(C(=O)Nc2ccccc2C(F)(F)F)c1O`, for which the Inhibition is given as 99%.

Consider `COc1ccc2nccc([C@@H](O)CN3CCC(NC(=O)/C=C/c4cc([N+](=O)[O-])ccc4OC)CC3)c2c1`, for which the Inhibition turned out to be 76%.

The molecule `Cc1cc(=NN=CC=Cc2ccccc2)c2ccc(F)cc2[nH]1` showed an Inhibition of 30%.

Molecule `CCCCCC(C)N/C(=N/c1ccccc1Br)Nc1ccc(C#N)cc1O` (stereo unspecified) gave an Inhibition of 95%.

Molecule `Cc1cnc(C(=O)Nc2cccc(-c3ccc(-c4nc5cc(C(F)(F)F)ccc5[nH]4)s3)c2)cn1` registered an Inhibition of 14%.

As for `Cl.O=S(=O)(Nc1cc2c(cc1O)CCNCC2)c1ccc(-c2ccc(Cl)cc2)cc1`, the Inhibition is 0%.

The molecule `Nc1ccc2nc(C=Cc3ccccc3)[nH]c2c1` gave an Inhibition of 89%.

For `COc1ccc(Nc2nc(N)c3cc(OC)c(OC)cc3n2)cc1OC.Cl`, the Inhibition is 5%.

On to `CCCC(=O)Nc1ccc(OCCCN(Cc2cccc(C(F)(F)F)c2)c2ccc(C#N)c(C(F)(F)F)c2)cc1`, for which the Inhibition was determined as 89%.

For `Clc1ccc2c(NN=Cc3ccccc3)ccnc2c1`, the Inhibition stood at 94%.

Consider `COc1ccc(CN2CCC(CNC(C)c3cccc4ccccc34)CC2)cc1.O=C(O)C(F)(F)F` (stereo unspecified), for which the Inhibition was found to be 26%.

Consider `O=C(O)C(F)(F)F.c1ccc(C(c2ccccc2)N2CCC(NCc3ccc(OCCCN4CCCCC4)cc3)CC2)cc1`, for which the Inhibition was found to be 100%.

As to `CC(C)N1CCC(N(Cc2ccc(-c3ccc(C(F)(F)F)cc3)cc2)C(=O)Cn2c(CCc3cccc(F)c3F)nc(=O)c3cccnc32)CC1.O=C(O)C(O)C(O)C(=O)O`, the Inhibition turned out to be 80%.

The molecule `Cc1cc(N[C@@H](Cc2ccccc2)C(=O)NC2CCCC2)nc(NCc2ccccc2C)n1.O=C(O)C(F)(F)F` returned an Inhibition of 20%.

The molecule `Cc1cc(NC(=O)c2ccc(-c3ccccc3)cc2)no1` had an Inhibition of 57%.

Take `COc1ccc(NC(=O)Nc2cc(C)nc3ccccc23)cc1Cl`: the Inhibition was determined as 49%.

Turning to `O=[N+]([O-])c1ccc(Nc2nc(N/N=C/c3ccc(-c4ccc([N+](=O)[O-])cc4)o3)nc(Nc3ccccc3)n2)cc1`, the Inhibition was determined as 74%.

On to `CN(C)c1ccc(CN2CCCCC(NC(=O)c3cc(-c4ccccc4Cl)cs3)C2)cc1.O=C(O)C(F)(F)F` (stereo unspecified), for which the Inhibition came out at 14%.

In turn, `COc1ccc(NC(=O)[C@H](Cc2ccccc2)Nc2cc(C)nc(NCCc3ccc(F)cc3)n2)cc1.O=C(O)C(F)(F)F` yielded an Inhibition of 82%.

In turn, `NS(=O)(=O)c1cccc(-c2ccc3ncc(N4CCOCC4)nc3c2)c1` returned an Inhibition of 74%.

`Cc1cccc2nc(-c3ccc(-c4ccc(CN5CCN(CCO)CC5)cc4)s3)[nH]c12.O=C(O)C(F)(F)F` yielded an Inhibition of 47%.

Molecule `Cl.Ic1cc(Nc2ncnc3ccsc23)ccc1OCc1ccccc1` returned an Inhibition of 81%.

Molecule `CC(C)(CNCc1ccc(F)c(F)c1)c1nc(-c2ccc(Cl)c(O)c2)c(-c2ccncc2)[nH]1.Cl` had an Inhibition of 89%.

Turning to `CCCCCCCCc1nc(C)c(Br)c(O)c1Br`, the Inhibition is 95%.

Consider `O=c1cc(NCCCNCc2ccc3c(c2)OC(F)(F)O3)[nH]c2ccccc12`, for which the Inhibition is on record as 94%.
